The entries come from a sample that favours hits as a whole.
Pf Dd2 inh = blocks in vitro growth of P. falciparum Dd2; Potency, µM (highest dose often 28.9 µM), for the others: at the highest dose activity, negative = inhibition, usual class: inhibitors; P. falciparum Dd2 growth, SYBR Green, 72 h; hit rate 4.3% among 120,000; active = well fitted inhibition curve with a large enough effect;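 also: plate controls were DMSO vehicle for no effect and reference drug for full effect; nearly all actives have a fitted effect of over 65% in size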
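Infected erythrocytes (Dd2, 0.3% parasitemia, 2.5% hematocrit final) are added to compound in RPMI-1640/Albumax II medium, grown 72 h at 37C in low oxygen, then lysed with saponin/Triton-X containing SYBR Green and read by fluorescence.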
* marks the source's active call; other numbers are inactive results; i = inactive; [ ] = dose if it differs, or a comment. Potency is read from the fitted curve at half-maximal effect.

SMILES	Pf Dd2 inh
COc1ccc(S(=O)(=O)N2CCOC[C@H](Oc3cccnc3)C2)cc1	-20.6%[44.1 µM]
COc1ccc(-c2onc(C)c2C)cc1S(=O)(=O)Nc1cc(Cl)ccc1C	76.3%
c1cncc(CN2CCC[C@H]2c2nc(-c3ccc(-n4ccnc4)nc3)no2)c1	8.91µM*
O=C(O)CCC(=O)N1Cc2ccccc2CC2(CCCN(CCc3ccccc3)C2)C1 (stereo not drawn)	8.8%
Cc1ccc(C(=O)N2[C@@H]3CC[C@H]2CC(NC(=O)c2ccncc2)C3)cc1C (stereo partly drawn)	-4.5%
Cc1ccc(NC(=O)C2CCCN(S(=O)(=O)c3cccc4nsnc34)C2)cc1C (stereo not drawn)	-25.8%
CCOc1ccc(C2c3c(oc4ccc(C)cc4c3=O)C(=O)N2CCCN(C)C)cc1OC (stereo not drawn)	-17.9%
CCN(CC)CCOC(=O)c1ccc(NC(=O)c2cc3cc(OC)ccc3oc2=O)cc1	5.7%
Cc1ccc(/C=C(\C#N)c2nc3ccccc3c(=O)[nH]2)cc1	13.1%
O=C(NCCc1ccccc1)c1ccc(Cn2c(SCc3cccc(F)c3)nc3cccnc32)cc1	12.6µM*
CCOc1ccccc1NC(=O)N1CCCC(c2noc(COc3ccccc3)n2)C1 (stereo not drawn)	5.62µM*
COc1cccc(-c2nc(-c3nnn4c3COC(c3ccc(C)cc3)C4)no2)c1OC (stereo not drawn)	-3.9%
Cc1c(Cl)cccc1NC(=O)CSc1ncc2c(n1)-c1ccccc1N(C)S2(=O)=O	i
COc1ccc(-n2c(CCC(=O)O)ccc2-c2ccccc2)c(OC)c1	-28.2%
Cc1cc(=O)n(CC(=O)NCc2ccccc2)c(N(C)Cc2ccccc2)n1	i
O=C(NC1CC(=O)N(c2ccccc2)C1)c1ccc(S(=O)(=O)N2CCOCC2)cc1 (stereo not drawn)	i
CCC(C(=O)Nc1cc(F)ccc1F)n1nc(C)c2c(C)n(-c3ccc(C)cc3)nc2c1=O (stereo not drawn)	0.5%
Cc1ccccc1Cn1c2ccccc2c2cnn(CC(=O)NC3CCC(C)CC3)c(=O)c21 (stereo not drawn)	i
COc1cc(O)ccc1-c1nc2ccc(Br)cn2c1Nc1ccccc1C	6.31µM*
COc1ccc(-c2ccnc3nc(C4CC4)nn23)c(F)c1	i
O=C(NCC1CCOc2ccccc2C1)c1cn(CCN2CCNCC2)nn1 (stereo not drawn)	-22.9%
CCN1CCC2(Cc3ccccc3CN(C(=O)Cc3ccccc3)C2)C1 (stereo not drawn)	11.2µM*
Cc1cc(CNC(=O)c2cc(-c3ccccc3)cc3c2OCCN3C)no1	i
Cc1cc(C)cc(NC(=O)C2CCCN2S(=O)(=O)c2ccc3nc(-c4ccccc4)[nH]c3c2)c1 (stereo not drawn)	i
COc1ccc(N2Cc3c(NC4CC4)ncnc3N(C)CC2=O)cc1	35.9%
SMILES	Pf Dd2 inh
Cc1ccc(-n2nc(C)c(C(=O)NCCCN3CCN(c4ccc(F)cc4)CC3)c2-n2cccc2)cc1	i
COC(=O)[C@@H]1Cc2c([nH]c3ccccc23)[C@H]2C[C@@H](NCCCn3ccnc3)C[C@@H](c3cccc(Cl)c3)N21	2.24µM*
COc1ccc(C)cc1NC(=O)N1CCC(OC2CCN(S(C)(=O)=O)CC2)CC1	13.7%
CCCCCn1c(=O)[nH]c2cc(C(=O)N3CCN(c4ccccc4F)CC3)ccc2c1=O	-12.6%
Cc1nn2c(c1-c1ccccc1Oc1ccccc1)N(C(=O)c1cccc(C#N)c1)CCC2	-17.6%[44.1 µM]
COc1ccc(NC(=O)c2nnn(Cc3ccccc3C)c2N)c(OC)c1	1.12µM*
Oc1ccc(-c2nc(C3CC3)nc3c2CCN(Cc2ccc(F)cc2)CC3)cc1	3.98µM*
CN1CC(=O)N(c2ccccc2)Cc2c(NCCc3ccc(Cl)cc3)ncnc21	i
CCN1CCN(c2oc(-c3ccc(COc4ccccc4C)o3)nc2C#N)CC1	-13.9%
CC(=O)N1CCC(Oc2ccccc2-c2nc(-c3ccccc3)no2)C1 (stereo not drawn)	i
COc1nc2nc(CCc3ccccc3)n(C)c2cc1-c1ccncc1	-11.6%[44.1 µM]
CC(C)(C)C(=O)Nc1ccc([C@H]2OCC(=O)N(Cc3ccccc3)[C@@H]2CO)cc1	-5.3%[44.1 µM]
O=C(c1cccs1)N1CCC(O)(c2ccccc2)[C@H](N2CCCC2)C1 (stereo partly drawn)	1.41µM*
O=C1C(N2CCN(Cc3ccc[nH]3)CC2)CCN1CCc1ccccc1 (stereo not drawn)	i
Cc1ccc(-n2nc3c(N4CCC(C(=O)NCCc5ccccc5)CC4)nnc(C)c3c2C)cc1	6.31µM*
COc1ccc(C(CC(=O)N2CCCC2)c2c[nH]c3ccccc23)cc1 (stereo not drawn)	-7.2%
C=CCc1ccccc1OCC(O)CN1CCN(c2ccccc2)CC1 (stereo not drawn)	-20.0%
CCN(CC)C(=O)c1sc2c(c1C)c(=O)n(-c1ccccc1)c(=O)n2Cc1cc(=O)n2ccccc2n1	16.4%
O=C(Cn1c(-c2cccs2)cc2ccccc21)NCCCN1CCN(c2ccc(F)cc2)CC1	10µM*
COCCNc1nc2c(S(=O)(=O)c3ccc(C)c(C)c3)nnn2c2ccc(Cl)cc12	11.8%
CCN1CCC2(Cc3ccccc3CN(C(=O)Cc3ccc(O)cc3)C2)C1 (stereo not drawn)	-21.0%
Cc1nc2c(c(-c3ccc(O)cc3)n1)CN(Cc1ccc(F)cc1)CC2	-5.8%
Cc1nn2c(C)c(C(=O)N3CCN(c4ccccc4F)CC3)cnc2c1-c1ccc(F)cc1	43.0%
CCCCOc1ccc(C(=O)NCCS(=O)(=O)N2CCN(c3ccccc3OC)CC2)cc1	15.7%
CN(C)Cc1nnc(C2CCCN(C(=O)N3CCOCC3)C2)n1C (stereo not drawn)	-2.9%
SMILES	Pf Dd2 inh
CCc1ccc(NC(=O)CSc2nc(-c3ccccc3)no2)cc1	2.51µM*
CCn1c(=O)c2cc(C(=O)NCCCN3CCC(C)CC3)sc2c2ccccc21	i
CCOC(=O)c1c(C)oc2nc(C)nc(NCCCN3CCN(c4cc(Cl)ccc4C)CC3)c12	-20.1%
CCCN1CCC(N2CCCC(Cc3ccccc3)(C(=O)OCC)C2)CC1 (stereo not drawn)	5.01µM*
COc1cc(OCc2ccccc2)ccc1CN1C[C@@H]2CCN[C@@H]2C1	10µM*
CCCCCC(=O)N[C@H]1C[C@@H](Cc2cc(COc3ccccc3)on2)C1(C)C	11.2µM*
COc1ccccc1Nc1ncc2c(n1)CN(C(=O)c1ccc(Oc3ccccc3)cc1)CCN2	8.91µM*
COc1cccc(NC(=O)c2sc3nc(C)c(C(=O)Nc4ccc(C)cc4C)c(-c4cccs4)c3c2N)c1	1.26µM*
C[C@H]1CCCN1C(=O)c1nnc(COc2ccc(Cl)cc2)n1-c1ccccc1	-12.4%[44.1 µM]
CCn1c(CO)nnc1C1CC(NC(=O)NCCc2ccccc2F)C1 (stereo not drawn)	1.9%
CC(C)NC(=O)NC1CC2(CCN(C(=O)CCCN(C)C)CC2)c2ccccc21 (stereo not drawn)	-1.9%
CCn1c(=O)c2cc(C(=O)Nc3cc(OC)c(OC)c(OC)c3)sc2c2ccccc21	i
CC(=O)N1CCc2cc(CNS(=O)(=O)c3ccc(Br)s3)ccc21	10.8%
CCC(=O)N1CCC(CC)(N2CCNCC2)C1 (stereo not drawn)	-2.0%
COCCOC(=O)C1=C(C)N=C2SC=C(CC(=O)NCc3cccc(F)c3)N2C1c1ccccc1 (stereo not drawn)	-18.0%
O=C(CSc1ncc(CO)n1Cc1ccccc1)Nc1nc2ccccc2s1	-33.3%

Bioassay records deposited in PubChem by National Center for Advancing Translational Sciences (NCATS).
